Source: the supplement of paper PMC10077471
Whole data set: some 1,900 compounds, median “excess over highest single agent (ExcessHSA) synergy score, 6x6 matrix” near -83, cut for the lowest 2% near -370. Only a selection was taken, and the lowest values are over-represented in it overall.

What follows are compounds tested on NCI-H446 (assay: excess over highest single agent (ExcessHSA) synergy score, 6x6 matrix; higher = less synergy (more negative = stronger synergy)). Details: 72 h; CellTiter-Glo viability.

Row | Structure (SMILES) | excess over highest single agent
1 | Cc1nc(Nc2n[nH]c3c2CN(C(=O)N[C@H](CN(C)C)c2ccccc2)C3(C)C)c2sccc2n1 + Cc1sc2c(c1C)C(c1ccc(Cl)cc1)=N[C@@H](CC(=O)OC(C)(C)C)c1nnc(C)n1-2 [NCGC00250412-19] | -503
2 | C[C@@H](N)c1ccc(C(=O)Nc2ccnc3[nH]ccc23)cc1 + Cc1sc2c(c1C)C(c1ccc(Cl)cc1)=N[C@@H](CC(=O)OC(C)(C)C)c1nnc(C)n1-2 [NCGC00250412-19] | 125
3 | COc1cc(C(C)C)c(Oc2cnc(NC(CO)CO)nc2N)cc1I + Cc1sc2c(c1C)C(c1ccc(Cl)cc1)=N[C@@H](CC(=O)OC(C)(C)C)c1nnc(C)n1-2 [NCGC00250412-19] | -119
4 | CN(c1ncccc1CNc1nc(Nc2ccc3c(c2)CC(=O)N3)ncc1C(F)(F)F)S(C)(=O)=O + Cc1sc2c(c1C)C(c1ccc(Cl)cc1)=N[C@@H](CC(=O)OC(C)(C)C)c1nnc(C)n1-2 [NCGC00250412-19] | -151
5 | Cc1c(CN2CCN(C(=O)[C@H](C)O)CC2)sc2c(N3CCOCC3)nc(-c3cnc(N)nc3)nc12 + Cc1sc2c(c1C)C(c1ccc(Cl)cc1)=N[C@@H](CC(=O)OC(C)(C)C)c1nnc(C)n1-2 [NCGC00250412-19] | -434
6 | Cn1cc(C2=C(c3c4n(c5ccccc35)CCC(CN)C4)C(=O)NC2=O)c2ccccc21 (configuration not stated) + Cc1sc2c(c1C)C(c1ccc(Cl)cc1)=N[C@@H](CC(=O)OC(C)(C)C)c1nnc(C)n1-2 [NCGC00250412-19] | -42.8
7 | Oc1ccc(-c2ccc(-c3cc(Nc4cccc(CNC5CC5)c4)n[nH]3)cc2)c(O)c1 + Cc1sc2c(c1C)C(c1ccc(Cl)cc1)=N[C@@H](CC(=O)OC(C)(C)C)c1nnc(C)n1-2 [NCGC00250412-19] | 79.8
8 | OCc1ccc(-c2ccc(-c3ccc(CO)s3)o2)s1 + Cc1sc2c(c1C)C(c1ccc(Cl)cc1)=N[C@@H](CC(=O)OC(C)(C)C)c1nnc(C)n1-2 [NCGC00250412-19] | 33.9
9 | COc1cccc2nc(-c3cccs3)nc(NN3C(=O)C=C(C)C3=O)c12 + Cc1sc2c(c1C)C(c1ccc(Cl)cc1)=N[C@@H](CC(=O)OC(C)(C)C)c1nnc(C)n1-2 [NCGC00250412-19] | -408
10 | Cc1ccc(-c2ncn(-c3ccc(Nc4nccc(-c5cccc(N6CCOCC6)c5)n4)cc3)n2)cn1 + Cc1sc2c(c1C)C(c1ccc(Cl)cc1)=N[C@@H](CC(=O)OC(C)(C)C)c1nnc(C)n1-2 [NCGC00250412-19] | -78.7
11 | Cc1c(CN2CCN(S(C)(=O)=O)CC2)sc2c(N3CCOCC3)nc(-c3cnc(N)nc3)nc12 + Cc1sc2c(c1C)C(c1ccc(Cl)cc1)=N[C@@H](CC(=O)OC(C)(C)C)c1nnc(C)n1-2 [NCGC00250412-19] | -334
12 | Cn1c2cc([S+](C)[O-])sc2c2cnn(Cc3cccc(N)c3)c(=O)c21 (configuration not stated) + Cc1sc2c(c1C)C(c1ccc(Cl)cc1)=N[C@@H](CC(=O)OC(C)(C)C)c1nnc(C)n1-2 [NCGC00250412-19] | -110
13 | CN1c2ccccc2C(=O)N2CCc3c([nH]c4ccccc34)[C@@H]21 + Cc1sc2c(c1C)C(c1ccc(Cl)cc1)=N[C@@H](CC(=O)OC(C)(C)C)c1nnc(C)n1-2 [NCGC00250412-19] | -226
14 | C/C=C1\NC(=O)[C@H]2CSSCC/C=C/[C@H](CC(=O)N[C@H](C(C)C)C(=O)N2)OC(=O)[C@H](C(C)C)NC1=O + Cc1sc2c(c1C)C(c1ccc(Cl)cc1)=N[C@@H](CC(=O)OC(C)(C)C)c1nnc(C)n1-2 [NCGC00250412-19] | -38.7
15 | O=C1NC(=O)/C(=C/c2cccc(C(F)(F)F)c2)S1 + Cc1sc2c(c1C)C(c1ccc(Cl)cc1)=N[C@@H](CC(=O)OC(C)(C)C)c1nnc(C)n1-2 [NCGC00250412-19] | 75.6
16 | CC(C)(O)c1cc2nc(-c3cnc(N)nc3)nc(N3CCOCC3)c2s1 + Cc1sc2c(c1C)C(c1ccc(Cl)cc1)=N[C@@H](CC(=O)OC(C)(C)C)c1nnc(C)n1-2 [NCGC00250412-19] | -253
17 | C[C@H](Cc1ccc(O)c(O)c1)[C@@H](C)Cc1ccc(O)c(O)c1 + Cc1sc2c(c1C)C(c1ccc(Cl)cc1)=N[C@@H](CC(=O)OC(C)(C)C)c1nnc(C)n1-2 [NCGC00250412-19] | -373
18 | O=C(Nc1cccc(Nc2ncc(Br)c(NCCc3cnc[nH]3)n2)c1)N1CCCC1 + Cc1sc2c(c1C)C(c1ccc(Cl)cc1)=N[C@@H](CC(=O)OC(C)(C)C)c1nnc(C)n1-2 [NCGC00250412-19] | -166
19 | COC1=C(OC)C(=O)C(C/C=C(\C)CC/C=C(\C)CC/C=C(\C)CC/C=C(\C)CC/C=C(\C)CC/C=C(\C)CC/C=C(\C)CC/C=C(\C)CC/C=C(\C)CCC=C(C)C)=C(C)C1=O + Cc1sc2c(c1C)C(c1ccc(Cl)cc1)=N[C@@H](CC(=O)OC(C)(C)C)c1nnc(C)n1-2 [NCGC00250412-19] | -97.2

Row | Structure (SMILES) | excess over highest single agent
20 | Clc1cccc(-n2nnnc2NCc2ccccc2Oc2ccccn2)c1Cl + Cc1sc2c(c1C)C(c1ccc(Cl)cc1)=N[C@@H](CC(=O)OC(C)(C)C)c1nnc(C)n1-2 [NCGC00250412-19] | -103
21 | CN(CC(=O)N(Cc1ccc(C2CCCCC2)cc1)c1ccc(C(=O)O)c(O)c1)S(=O)(=O)c1c(F)c(F)c(F)c(F)c1F + Cc1sc2c(c1C)C(c1ccc(Cl)cc1)=N[C@@H](CC(=O)OC(C)(C)C)c1nnc(C)n1-2 [NCGC00250412-19] | -91.4
22 | O=C(O)C(O)Cc1ccc(O)c(O)c1 (configuration not stated) + Cc1sc2c(c1C)C(c1ccc(Cl)cc1)=N[C@@H](CC(=O)OC(C)(C)C)c1nnc(C)n1-2 [NCGC00250412-19] | -9.7
23 | COC(=O)c1ccc2c(C(=Nc3ccc(N(C)C(=O)CN4CCN(C)CC4)cc3)c3ccccc3)c(O)[nH]c2c1 + Cc1sc2c(c1C)C(c1ccc(Cl)cc1)=N[C@@H](CC(=O)OC(C)(C)C)c1nnc(C)n1-2 [NCGC00250412-19] | -229
24 | CC(=O)NCC(=O)N1[C@@H]2CC[C@H]1c1ccc(Nc3ncc(C(F)(F)F)c(NC4CCC4)n3)cc12 + Cc1sc2c(c1C)C(c1ccc(Cl)cc1)=N[C@@H](CC(=O)OC(C)(C)C)c1nnc(C)n1-2 [NCGC00250412-19] | -534
25 | N[C@@H](Cc1ccc(O)c(O)c1)C(=O)O + Cc1sc2c(c1C)C(c1ccc(Cl)cc1)=N[C@@H](CC(=O)OC(C)(C)C)c1nnc(C)n1-2 [NCGC00250412-19] | 57.6
26 | C/C=C(/C)C(=O)O[C@H]1C(C)=C[C@]23C(=O)[C@@H](C=C(CO)[C@@H](O)[C@]12O)[C@H]1[C@@H](C[C@H]3C)C1(C)C + Cc1sc2c(c1C)C(c1ccc(Cl)cc1)=N[C@@H](CC(=O)OC(C)(C)C)c1nnc(C)n1-2 [NCGC00250412-19] | 104
27 | CS(=O)(=O)c1cccc(CNc2nc(Nc3ccc4c(c3)CCC(=O)N4)ncc2C(F)(F)F)c1 + Cc1sc2c(c1C)C(c1ccc(Cl)cc1)=N[C@@H](CC(=O)OC(C)(C)C)c1nnc(C)n1-2 [NCGC00250412-19] | 58.6
28 | CNC(=O)c1c(-c2ccc(F)cc2)oc2cc(N(CCO)S(C)(=O)=O)c(C3CC3)cc12 + Cc1sc2c(c1C)C(c1ccc(Cl)cc1)=N[C@@H](CC(=O)OC(C)(C)C)c1nnc(C)n1-2 [NCGC00250412-19] | -113
29 | CC(=O)Nc1sc2c(c1-c1nc3ccccc3s1)CNC2 + Cc1sc2c(c1C)C(c1ccc(Cl)cc1)=N[C@@H](CC(=O)OC(C)(C)C)c1nnc(C)n1-2 [NCGC00250412-19] | 354
30 | COc1cc(OC)c(NC(=O)Nc2cc(C)on2)cc1Cl + Cc1sc2c(c1C)C(c1ccc(Cl)cc1)=N[C@@H](CC(=O)OC(C)(C)C)c1nnc(C)n1-2 [NCGC00250412-19] | -142
31 | CCS(=O)(=O)Nc1ccc2[nH]c(O)c(C(=Nc3ccc(CN4CCCCC4)cc3)c3ccccc3)c2c1 + Cc1sc2c(c1C)C(c1ccc(Cl)cc1)=N[C@@H](CC(=O)OC(C)(C)C)c1nnc(C)n1-2 [NCGC00250412-19] | -393
32 | Cc1cnc(Nc2cccc(CN3CCOCC3)c2)nc1Nc1cccc(S(=O)(=O)NC(C)(C)C)c1 + Cc1sc2c(c1C)C(c1ccc(Cl)cc1)=N[C@@H](CC(=O)OC(C)(C)C)c1nnc(C)n1-2 [NCGC00250412-19] | 108
33 | COc1ccc(-c2ccc3ncc4c(c3c2)n(-c2ccc(N3CCNCC3)c(C(F)(F)F)c2)c(=O)n4C)cn1 + Cc1sc2c(c1C)C(c1ccc(Cl)cc1)=N[C@@H](CC(=O)OC(C)(C)C)c1nnc(C)n1-2 [NCGC00250412-19] | -20.2
34 | CO[C@H]1[C@H](O)[C@@H](O)[C@H](n2c3c(Cl)cccc3c3c4c(c5c6cccc(Cl)c6[nH]c5c32)C(=O)NC4=O)O[C@@H]1CO + Cc1sc2c(c1C)C(c1ccc(Cl)cc1)=N[C@@H](CC(=O)OC(C)(C)C)c1nnc(C)n1-2 [NCGC00250412-19] | -234
35 | CN[C@H]1CCc2cc(OC)c(OC)c(OC)c2-c2ccc(OC)c(=O)cc21 + Cc1sc2c(c1C)C(c1ccc(Cl)cc1)=N[C@@H](CC(=O)OC(C)(C)C)c1nnc(C)n1-2 [NCGC00250412-19] | -167
36 | N#CN=C(NCCCCCCOc1ccc(Cl)cc1)Nc1ccncc1 + Cc1sc2c(c1C)C(c1ccc(Cl)cc1)=N[C@@H](CC(=O)OC(C)(C)C)c1nnc(C)n1-2 [NCGC00250412-19] | -32.9
37 | CNC(=O)c1ccc2c(C(=Nc3cccc(CN(C)C)c3)c3ccccc3)c(O)[nH]c2c1 + Cc1sc2c(c1C)C(c1ccc(Cl)cc1)=N[C@@H](CC(=O)OC(C)(C)C)c1nnc(C)n1-2 [NCGC00250412-19] | 93.9
